Data from PubChem BioAssay.

Experiments:
[1] = target: Tumor necrosis factor receptor superfamily member 10B (Homo sapiens) (UniProt O14763); assay: viability loss of caspase-8 NB7 cells with TRAIL – with/without TRAIL, luminescence panel, confirmation (AID 651596); conditions: NB7 neuroblastoma + caspase-8, TRAIL sensitization, NB7 Caspase-8, with TRAIL, mean of runs, at 10 µM, stronger effect = higher value
[2] = as above; conditions: NB7 neuroblastoma + caspase-8, without TRAIL, NB7 Caspase-8, without TRAIL, mean of runs, at 10 µM

Sequence of Tumor necrosis factor receptor superfamily member 10B (Homo sapiens) (O14763 whole entry, looked up): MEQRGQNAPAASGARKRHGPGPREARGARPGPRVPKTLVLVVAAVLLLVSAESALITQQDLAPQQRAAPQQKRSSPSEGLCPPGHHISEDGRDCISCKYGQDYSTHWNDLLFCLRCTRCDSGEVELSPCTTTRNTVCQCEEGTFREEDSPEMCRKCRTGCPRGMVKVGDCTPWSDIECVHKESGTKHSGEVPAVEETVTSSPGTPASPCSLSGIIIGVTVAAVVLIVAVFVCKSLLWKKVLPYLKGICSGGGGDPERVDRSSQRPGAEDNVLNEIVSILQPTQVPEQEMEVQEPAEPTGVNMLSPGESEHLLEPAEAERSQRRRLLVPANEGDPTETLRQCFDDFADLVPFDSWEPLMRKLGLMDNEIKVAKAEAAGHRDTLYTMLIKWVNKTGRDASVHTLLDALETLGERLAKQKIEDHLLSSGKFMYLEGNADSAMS

| SMILES | activity [1] [%] | activity [2] [%] |
| --- | --- | --- |
| O=C(/C(=C/c1ccc(Cl)cc1)c1nc2ccccc2[nH]1)c1ccccc1 | 84.1 | 85.1 |
| C/C(=N\NC(=O)c1ccc2ccccc2c1)c1cccs1 | 60.5 | 67.2 |
| COc1cccc(C=Cc2nccc3ccccc23)c1OC | 69.2 | 67.1 |
| CC(=O)CSc1nc2cc3c(cc2cc1C#N)OCCO3 | 49.6 | 35.5 |
| C/C(=N\Nc1nc2ccccc2[nH]1)c1ccc(N2CCOCC2)cc1 | 80.9 | 74.9 |
| O=C(/C=C/c1ccco1)Nc1ccccc1C(=O)O | 45.1 | 42.1 |
| N#CC1=C(N)N2C(=C(C#N)C1c1cccc(Br)c1)Nc1ccccc12 (stereo unspecified) | 55.6 | 61.6 |
| CCOc1ccc(OCC)c(NC(=O)C2CCN(c3nn4c(=O)cc(C)nc4s3)CC2)c1 | 82 | 81.3 |
| Cc1cccc(N2CCN(S(=O)(=O)c3ccc4c(c3)NC(=O)C(C)S4)CC2)c1C (stereo unspecified) | -0.6 | -25.6 |
| Cn1c(N)c(C(=O)CCl)c(=O)n(Cc2ccccc2)c1=O | 96 | 77.9 |
| COc1ccc(OCC(=O)N/N=C(\C)c2cc3ccccc3o2)cc1 | 62.8 | 70.2 |
| Cc1ccc(S(=O)(=O)n2ccc3c(OCCOCCNCc4ccc(F)cc4)cccc32)cc1 | 15.8 | 26.4 |
| COc1ccc(N2C(N)=NC(N)=NC2(C)C)cc1 | 78.6 | 86.5 |
| Cc1ccc(-c2nnc(NC(=O)c3ccco3)s2)cc1 | 58.6 | 62.7 |
| COc1ccc(/C=C/C(=O)c2ccc([N+](=O)[O-])o2)cc1 | 35.2 | 80.8 |
| Cc1nnc(SCC(=O)Nc2ccc(-c3nc4ccccc4s3)cc2)s1 | 51.9 | 33.7 |
| CCOc1ccc(-c2ccc(SCC(=O)NCC3CCCO3)nn2)cc1 (stereo unspecified) | 41.8 | 32.7 |

| SMILES | activity [1] [%] | activity [2] [%] |
| --- | --- | --- |
| COc1ccc2c(n1)Sc1nc3ccccc3nc1N2 | 4.47 | 4.42 |
| O=C(Nc1ccc(Cl)cc1)Nc1ccccc1C(=O)O | 58.3 | 45.1 |
| COc1ccc2[nH]c(-c3ccc(C)cc3)cc(=O)c2c1 | 87.4 | 87.8 |
| Cc1cccc(/C(N)=N/OC(=O)c2ccoc2C)c1 | 90.8 | 91.8 |
| CC(=O)Nc1ccc2nc(-c3ccccc3)cn2c1 | 46.1 | 52.6 |
| CC(=O)c1ccc(N2CCN(c3ccc4cc(S(=O)(=O)N5CCC(C)CC5)ccc4n3)CC2)cc1 | 56.4 | 19.2 |
| COCCn1c(C)cc(C(=O)COC(=O)c2ccc(Cl)c(S(N)(=O)=O)c2)c1C | 52 | 52.4 |
| CCC(C)c1ccc(O)c(/C=N/O)c1 (stereo unspecified) | 38 | 56.6 |
| COc1ccc(-c2sc3ccccc3c2-c2ccc(OCCN(C)C)cc2)cc1 | 52.4 | 73.6 |
| Cc1cc(C)c(C#N)c(SCc2nc3ccccc3c(=O)[nH]2)n1 | 82.8 | 82.5 |
| CCc1ccc(/C=N/Nc2ncnc3nc[nH]c23)cc1 | 47.1 | 41.7 |
| CC(C)c1ccc(NC(=O)Nc2nc(C(N)C3CCCCC3)cs2)cc1 (stereo unspecified) | 92.2 | 99.3 |
| Cc1ccc2nc(NC(=O)c3ccccc3F)sc2c1 | 67.5 | 64 |
| CCOc1cc(/C=N\NC(=O)c2ccc(NC(=O)C(C)(C)C)cc2)ccc1OC(=O)c1cccc(C)c1 | 73.5 | 47.2 |
| O=C(Nc1ccc(O)cc1)c1ccc2c(c1)C(=O)N(Cc1ccccc1)C2=O | 60.9 | 19.7 |
| Cc1cccc(-n2ncc3c(NC(C)C)ncnc32)c1 | 63.2 | 64.7 |
